The list is not random: actives were taken first. Their share in the collection is about 10%.
CtBP-E1A blk: blocks the CtBP interaction with E1A. activity change, % (concentration not given with the values). AlphaScreen GST-E1A/His-CtBP binding, 1536-well; hits give low values. 0.49% of 340,000 active. AID 651724; in the data active = activity change below about -65%; inconclusive = mostly about -30% to -63%; note: % is set by controls: 0 for no effect and ±100 for the full control effect
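AlphaScreen with 125 nM GST-E1A and 125 nM His-CtBP (5X stocks) in Tris pH 8.0, 300 mM NaCl, BSA, Tween 20, TCEP. Compounds preincubated 2 h at 37 deg C, then glutathione donor/nickel acceptor beads added for 1 h at 37 deg C in dark.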
G9a block: G9a (human) methyltransferase inhibition. AID 504332. Potency, µM (doses to about 102 µM), without a hit: at the top dose activity, negative = inhibition, actives largely listed as inhibitors. G9a H3K9 monomethylation, AlphaScreen, 2 h. 8.8% of 350,000 active. Q96KQ7; note: potency is the fitted concentration of half-maximal effect; % is set by controls: 0 for no effect and ±100 for the full control effect; nearly all actives have a fitted effect of over 75% in size
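Readings reflect AlphaScreen signal from monomethyl-H3K9 antibody detection. HMT at 20 nM; substrate b-H3K9 500 nM; cofactor SAM 20 uM; 2 h RT reaction; compounds tested as titrations in qHTS with 15 min preincubation.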
Six1-Eya2 blk: inhibitors of human Six1/Eya2 interaction; AlphaScreen GST-Six1/His-Eya2 binding, biochemical; hits give low values; 0.56% of 360,000 active; AID 651725; activity change, % (test concentration not listed); Q15475+O00167; in the data active = activity change below about -65%; inconclusive = mostly about -30% to -63%; note: % is set by controls: 0 for no effect and ±100 for the full control effect
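Compounds are tested against tagged Six1 and Eya2 proteins bridged by glutathione donor and nickel acceptor beads; after a one-hour incubation at 37 °C without light, AlphaScreen emission is recorded.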
JMJD2A Tudor inh: JMJD2A Tudor domain (human) inhibition; Potency, µM (doses to about 114 µM), inactives show at the highest dose activity change, negative = inhibition, actives largely listed as inhibitors; AlphaScreen JMJD2A-Tudor / H3K4me3 peptide binding; 4.4% of 390,000 active; AID 504339; O75164; note: potency is the fitted concentration of half-maximal effect; % is set by controls: 0 for no effect and ±100 for the full control effect; nearly all actives have a fitted effect of over 50% in size
BAZ2B block: blocks human BAZ2B | Q9UIF8 | AlphaScreen BAZ2B-H3K14Ac peptide displacement | Potency, µM (series often up to 114 µM), inactives show top-dose activity change, negative = inhibition, hits mostly inhibitors | 4.4% of 360,000 active; note: potency is the fitted concentration of half-maximal effect; % is set by controls: 0 for no effect and ±100 for the full control effect; nearly all actives have a fitted effect of over 60% in size
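AlphaScreen displacement of biotin-H3(5-23)K14Ac peptide (50 nM final) from BAZ2B (50 nM final) in PBS pH 7.4, 0.01% Tween-20; complex preformed 30 min RT, then compounds (top 110 uM) 30 min RT, beads 20 min dark.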
HP1b chromo inh: blocks HP1-beta chromodomain binding to methylated histone tails; P83916; 0.56% of 390,000 active; Potency, µM (doses to about 114 µM), for the others: at the highest dose activity change, negative = inhibition, actives largely listed as inhibitors; AlphaScreen HP1-beta / biotin-H3K9me3 peptide binding; AID 540317; note: potency is the fitted concentration of half-maximal effect; nearly all actives have a fitted effect of over 70% in size
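AlphaScreen: HP1-beta (50 nM) preformed 30 min with biotin-H3(1-18)K9me3 peptide (50 nM) in PBS pH 7.4, 0.01% Tween-20. Compound added for 30 min at RT, then streptavidin donor/nickel chelate acceptor beads (10 ug/mL) for 30 min.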
* = called active by the depositor; [ ] = remark or other dose. Unless noted, calls come from the whole dose curve; as a rule, active = well fitted inhibition curve with a large enough effect; inconclusive = small, poorly fitted or top-dose-only effect; inactive = no such curve, though single readings can be large or run the other way.

COc1cccc(C(=O)NC(=NCCc2c[nH]c3ccc(OC)cc23)Nc2nc(C)cc(C)n2)c1 was read as G9a block -42.9%[59 µM], JMJD2A Tudor inh inconclusive, BAZ2B block inconclusive and HP1b chromo inh 3.3%.
`CC(=O)Nc1sc(N/N=C/c2ccc(O)cc2)nc1-c1ccc(C)cc1` gave CtBP-E1A blk -21.8, G9a block 12.6µM*, Six1-Eya2 blk -14.0, JMJD2A Tudor inh 44.7µM*, BAZ2B block inconclusive and HP1b chromo inh 39.8µM*.
Screening Cc1cc(C(=O)COC(=O)C2=NNC(=O)CC2)c(C)n1-c1ccc(OC(F)F)cc1 returned CtBP-E1A blk -1.2, G9a block 50.1µM*, Six1-Eya2 blk -6.6, JMJD2A Tudor inh inconclusive, BAZ2B block -6.9% and HP1b chromo inh -14.0%.
`Cc1ccc(Nc2nc(=O)c3cccnc3s2)c(Br)c1` gave CtBP-E1A blk -3.1, G9a block 14.1µM*, Six1-Eya2 blk -2.5, JMJD2A Tudor inh -21.4%, BAZ2B block -27.3% and HP1b chromo inh 7.2%.
CCCCOc1cccc(C(=O)N(Cc2cccs2)c2ccc(OC)cc2)c1 was read as G9a block 69.9%[59 µM], JMJD2A Tudor inh 56.3%, BAZ2B block 97.0% and HP1b chromo inh 84.9%.
`COc1ccc(-n2nc3c(N)n[nH]c3cc2=O)cc1` gave CtBP-E1A blk -26.7, G9a block 50.1µM*, Six1-Eya2 blk -4.6, JMJD2A Tudor inh -10.4%, BAZ2B block -16.9% and HP1b chromo inh 29.9%.
Screening Cc1ccccc1NC(=O)c1c(NC(=O)c2ccncc2)sc2c1CCC(C(C)(C)C)C2 (centres undefined) returned G9a block 17.8µM*, JMJD2A Tudor inh inconclusive, BAZ2B block -14.8% and HP1b chromo inh 17.7%.
Screening CCOCCOC(=O)c1ccc(NC(=O)/C=C/c2ccc(OC)c(OC)c2)cc1 returned G9a block -0.5%[59 µM], JMJD2A Tudor inh -7.5%, BAZ2B block -5.5% and HP1b chromo inh 28.0%.
O=C(/C=C/c1ccc2c(c1)OCO2)c1ccc(O)cc1O was read as CtBP-E1A blk 0.0, Six1-Eya2 blk -0.2, JMJD2A Tudor inh inconclusive and HP1b chromo inh -7.4%[57 µM].
For O=C(CSc1nnc(-c2cccs2)o1)Oc1ccccc1Cl the results were G9a block -32.0%[59 µM], JMJD2A Tudor inh -5.3%, BAZ2B block 0.6% and HP1b chromo inh 42.2%.
`C(=N\N1CCN(Cc2ccccc2)CC1)/c1ccc(-c2ccccc2)cc1` gave G9a block -8.0%, Six1-Eya2 blk 3.5, JMJD2A Tudor inh -21.8%, BAZ2B block -12.4% and HP1b chromo inh 20.3%.
Screening CNC(=S)N(CCc1c(C)[nH]c2ccc(F)cc12)Cc1ccco1 returned CtBP-E1A blk -5.0, G9a block 70.8µM*, Six1-Eya2 blk -15.5, JMJD2A Tudor inh inconclusive, BAZ2B block inconclusive and HP1b chromo inh -13.0%.
Screening Cc1ccc(CCCOC(=O)C[N+]2(C)CCOCC2)cc1 returned CtBP-E1A blk 5.2, G9a block 10µM*, Six1-Eya2 blk 5.6, JMJD2A Tudor inh 35.5µM*, BAZ2B block -19.5% and HP1b chromo inh 27.1%.
`COc1ccc(Br)cc1CNC(=O)c1ccc(-n2c(C)cc3c2CCC(C)C3)cc1` (centres undefined) gave G9a block -7.6%[59 µM], JMJD2A Tudor inh -28.4%, BAZ2B block -12.7% and HP1b chromo inh 12.6%.
CSCCC(NS(=O)(=O)c1ccccc1)C(=O)Nc1nccs1 (centres undefined) was read as CtBP-E1A blk -2.9, G9a block 8.91µM*, Six1-Eya2 blk -1.5, JMJD2A Tudor inh -21.1%, BAZ2B block 4.1% and HP1b chromo inh 17.9%.
`COc1ccc(OC(C)C(=O)Nc2cccc(OC)c2)cc1` (centres undefined) gave CtBP-E1A blk 2.0, G9a block -37.8%[12.7 µM], Six1-Eya2 blk 30.9, JMJD2A Tudor inh -2.3%, BAZ2B block -1.3% and HP1b chromo inh 69.1%.
Screening Cc1ccc(CNC(=O)CCC2CCCN(C(=O)c3ccc4c(c3)OCO4)C2)o1 (centres undefined) returned CtBP-E1A blk -0.1, G9a block 50.1µM*, Six1-Eya2 blk 8.0, JMJD2A Tudor inh -7.4%, BAZ2B block -14.5% and HP1b chromo inh 10.5%[57 µM].
Screening Cc1ccc(Nc2nc(C)cc(C)n2)c(Br)c1 returned CtBP-E1A blk 12.9, G9a block 33.4%, Six1-Eya2 blk 14.6, JMJD2A Tudor inh 45.4%, BAZ2B block 23.1% and HP1b chromo inh 74.9%.
Screening Cc1ccc(C)c(OC(C)C(=O)Nc2ccc(S(=O)(=O)Nc3nccs3)cc2)c1 (centres undefined) returned CtBP-E1A blk -9.7, G9a block 11.2µM*, Six1-Eya2 blk inconclusive, JMJD2A Tudor inh -33.1%, BAZ2B block -28.1% and HP1b chromo inh inconclusive.
Screening COc1ccc(NC(=O)C2CCC(CNS(=O)(=O)c3ccc(Br)s3)CC2)c(OC)c1 (centres undefined) returned G9a block -37.0%[59 µM], JMJD2A Tudor inh -3.8%, BAZ2B block 1.7% and HP1b chromo inh 10.0%.
CC(=O)Oc1cccc2c1C(=O)c1c(OC(C)=O)cc(C(=O)O)cc1C2=O was read as CtBP-E1A blk -12.3, G9a block 3.55µM*, Six1-Eya2 blk -7.1, JMJD2A Tudor inh inconclusive, BAZ2B block inconclusive and HP1b chromo inh 17.5%.
`Cc1cc2c(cc1C)NC(CC(=O)Nc1ccccc1SC(F)(F)F)C(=O)N2` (centres undefined) gave G9a block 4.6%[59 µM], JMJD2A Tudor inh -1.0%, BAZ2B block -0.9% and HP1b chromo inh 31.5%.
`O=C(O)c1ccc(CNc2ccccc2C(=O)O)cc1` gave CtBP-E1A blk -0.6, G9a block inconclusive, Six1-Eya2 blk -9.3, JMJD2A Tudor inh 56.2µM*, BAZ2B block inconclusive and HP1b chromo inh 7.6%.
CC(=O)N[C@H](C(=O)O)C(C)(C)SN=O was read as G9a block 6.8%[12.7 µM].
O=C(/C=C/c1ccco1)N1CCN(S(=O)(=O)/C=C/c2ccccc2)CC1 was read as CtBP-E1A blk -1.1, G9a block 50.1µM*, Six1-Eya2 blk -7.7, JMJD2A Tudor inh -13.1%, BAZ2B block inconclusive and HP1b chromo inh -0.5%.
For CC(=N\O)/C(CN(C)C)=N/O the results were CtBP-E1A blk 7.7, G9a block inconclusive, Six1-Eya2 blk -0.6, JMJD2A Tudor inh 79.4µM*, BAZ2B block 0.4% and HP1b chromo inh 24.0%.

Compound activity from PubChem BioAssay.
